Measurements taken from PubChem BioAssay (NCATS).
Inconclusive results are not listed. Active and inactive are the calls of the source. Calls come from the whole dose curve; as a rule, active = well fitted curve in the direction sought with a large enough effect; inconclusive = small, poorly fitted or top-dose-only effect, or another doubt; inactive = no such curve, though single readings can be large; an effect the other way counts as inactive or inconclusive.

Assays:
[1] = test system: C33A; assay: Primary qHTS to identify gynecologic anti-cancer compounds using libraries of approved drugs and bioactive compounds (AID 1345084); settings: Gynecologic cancer cell panel viability, ATPlite luminescence, 48 h; series mostly up to 57.5 µM; note: nearly all actives have a fitted effect of over 55% in size
How it was run: (§1)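 Five-point cytotoxicity, 48 h drug exposure at 37 C, 5% CO2, on cells seeded 16 h beforehand. ATP content read by ATPlite luminescence.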

[2] = test system: CAOV3; assay: as above; settings: Gynecologic cancer cell panel viability, ATPlite luminescence, 48 h; series mostly up to 57.5 µM
How it was run: as §1

[3] = test system: CASKI; assay: as above; settings: Gynecologic cancer cell panel viability, ATPlite luminescence, 48 h; series mostly up to 57.5 µM
How it was run: as §1

[4] = test system: Es-2; assay: as above; settings: Gynecologic cancer cell panel viability, ATPlite luminescence, 48 h; series mostly up to 57.5 µM
How it was run: as §1

[5] = test system: HeLa; assay: as above; settings: Gynecologic cancer cell panel viability, ATPlite luminescence, 48 h; series mostly up to 57.5 µM
How it was run: as §1

[6] = test system: Hek293T; assay: as above; settings: Gynecologic cancer cell panel viability, ATPlite luminescence, 48 h, control line for the selectivity index; series mostly up to 57.5 µM
How it was run: as §1

[7] = test system: JEG-3; assay: as above; settings: Gynecologic cancer cell panel viability, ATPlite luminescence, 48 h; series mostly up to 57.5 µM
How it was run: as §1

[8] = test system: OV90; assay: as above; settings: Gynecologic cancer cell panel viability, ATPlite luminescence, 48 h; series mostly up to 57.5 µM
How it was run: as §1

[9] = test system: PA-1; assay: as above; settings: Gynecologic cancer cell panel viability, ATPlite luminescence, 48 h; series mostly up to 57.5 µM
How it was run: as §1

[10] = test system: SKOV3; assay: as above; settings: Gynecologic cancer cell panel viability, ATPlite luminescence, 48 h; series mostly up to 57.5 µM
How it was run: as §1

[11] = test system: Tov-21-G; assay: as above; settings: Gynecologic cancer cell panel viability, ATPlite luminescence, 48 h; series mostly up to 57.5 µM
How it was run: as §1

[12] = test system: Tov112D; assay: as above; settings: Gynecologic cancer cell panel viability, ATPlite luminescence, 48 h; series mostly up to 57.5 µM
How it was run: as §1

[13] = test system: NIH3T3; assay: qHTS assay to identify novel small-molecules to repurpose for Merkel cell carcinoma treatment (AID 1296009); settings: MCC and control cell lines, CellTiter-Glo viability, 72 h; at 44.8 µM (top of the series) unless noted; note: nearly all actives have a fitted effect of over 60% in size
How it was run: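 Luminescence from CellTiter-Glo, read 10 min after addition at room temperature, reported viability following a 72 hr, 37 degree celsius treatment with NPC or MIPE compounds in titration; values normalized to plate controls.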

Measured: Potency

CC1(C)CC[C@]2(C(=O)O)CC[C@]3(C)C(=CCC4[C@@]5(C)C[C@@H](O)[C@H](O)C(C)(C)C5CC[C@]43C)[C@@H]2[C@@H]1O (some centres undefined)
inactive: [1] | [2] | [3] | [4] | [5] | [6] | [7] | [8] | [9] | [10] | [11] | [12]

CC(C)(O)C1CCC2(C)C3C(O)C4C(C13)C42CO (centres undefined)
inactive: [1] | [2] | [3] | [4] | [5] | [6] | [7] | [8] | [9] | [10] | [11] | [12]

CC(=O)O[C@@]1(C)C[C@@H](O)[C@]2(O)C=CO[C@@H](O[C@@H]3O[C@H](CO)[C@@H](O)[C@H](O)[C@H]3O)[C@@H]21
inactive: [13] inactive [at 17.4 µM] | [1] | [3] | [4] | [5] | [6] | [7] | [8] | [9] | [10] | [11] | [12]

COC(=O)c1cc(CN2CCN(C(=N)N)CC2)cc(C(=O)N2CCN(C(=O)c3ccc(C(=N)N)cc3)CC2)c1
inactive: [13] | [1] | [3] | [4] | [5] | [6] | [7] | [8] | [9] | [10] | [11] | [12]

C=C(C)C(=O)O[C@H]1C[C@@](C)(OC(C)=O)[C@@]2(O)CC[C@@](C)(O)[C@H](OC(C)=O)[C@@]23OC(=O)C(COC)=C13
inactive: [13] inactive [at 17.4 µM] | [1] | [3] | [4] | [5] | [6] | [7] | [8] | [9] | [10] | [11] | [12]

Cn1ccnc1CCOC(c1cc2nccc(C(=O)O)c2[nH]1)c1ccccc1Cl (centres undefined)
inactive: [1] | [2] | [3] | [4] | [5] | [6] | [7] | [8] | [9] | [10] | [11] | [12]

COc1cc(/C=C/C(=O)O[C@H]2[C@H](OC(=O)/C=C/c3cc(OC)c(O)c(OC)c3)O[C@H](CO[C@@H]3O[C@H](CO)[C@@H](O)[C@H](O)[C@H]3O)[C@@H](O)[C@@H]2O)ccc1O
inactive: [1] | [2] | [3] | [4] | [5] | [6] | [7] | [8] | [9] | [10] | [11] | [12]
